Most compounds without a hit are left out; they make up all but 4.6% or so of the library.
TRHR agonist: activates the human TRH receptor | P34981 | TRHR cells, calcium flux fluo-8, FDSS agonist mode | activation, % at 2 µM | 0.18% of 360,000 active; further: 0% is about no effect
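Agonist-mode FDSS calcium read (Ex 480/Em 530, 1 s cycles) in 1536-well TRHR cells with fluo-8 dye, after 10-cycle baseline and 23 nL compound addition; TRH at EC20 (10 nM final) added afterwards for the enhancer phase.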
D1 agonist: activates the human D1 dopamine receptor. HEK293 T-REx D1 cells, calcium flux, agonist mode. 1% of 360,000 active. AID 504660. activation, % at 2 µM; further: 0% is about no effect
Target sequence (P21728 whole entry, looked up): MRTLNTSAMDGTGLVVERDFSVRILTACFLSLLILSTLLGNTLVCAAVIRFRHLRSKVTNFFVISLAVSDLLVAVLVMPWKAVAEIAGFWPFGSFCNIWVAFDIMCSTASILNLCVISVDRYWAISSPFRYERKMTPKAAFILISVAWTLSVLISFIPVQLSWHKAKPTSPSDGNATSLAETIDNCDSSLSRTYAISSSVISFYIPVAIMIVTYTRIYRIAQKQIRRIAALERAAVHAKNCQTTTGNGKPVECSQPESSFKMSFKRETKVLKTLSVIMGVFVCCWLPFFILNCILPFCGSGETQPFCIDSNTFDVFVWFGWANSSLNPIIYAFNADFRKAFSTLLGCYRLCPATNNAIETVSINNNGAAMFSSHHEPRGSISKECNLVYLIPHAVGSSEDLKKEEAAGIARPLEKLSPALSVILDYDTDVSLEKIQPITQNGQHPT
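Inducible HEK293 T-REx D1 cells, force-coupled to calcium signalling, were plated at 4000 cells/well with tetracycline and held overnight at 30 C. After no-wash calcium dye loading, compound-evoked calcium rise over 180 s flagged agonists.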
TRHR PAM: allosterically enhances the human TRH receptor; P34981; TRHR cells, fluo-8 calcium fluorescence, EC20 TRH enhancement; enhancement, % at 2 µM; 0.66% of 360,000 active; AID 493056; in the data active means enhancement above about 30%; further: 0% is about no effect
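Enhancer read-out: after compound pinning and an initial kinetic agonist-mode read, an EC20 of TRH (10 nM final) was injected and fluo-8 calcium signal (Ex 480/Em 530) followed at 1 s/cycle for 100 cycles in TRHR-expressing cells.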
D1 antagonist: antagonists of human D1 dopamine receptor | HEK293 TREx D1 cells, calcium flux, dopamine EC80; stronger effect = lower value | activity change, negative = inhibition, % at 10 µM | 3.2% of 360,000 active; in the data active means activity change below about -30%; further: on the % scale 0 is the no-effect control and ±100 the full control effect
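After overnight tetracycline induction at 30 C, force-coupled D1 HEK293 cells took up a no-wash calcium dye at room temperature. Compounds were added and monitored 180 s, and the response to EC80 dopamine was then recorded.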
D1 potentiator: enhances dopamine response at the human D1 receptor. potentiation, % at 10 µM. HEK293 TREx D1 cells, calcium flux, dopamine EC20 potentiation. 0.036% of 360,000 active; in the data active means potentiation above about 30%; further: 0% is about no effect
* = called active by the depositor. Unless noted, no stated cut-off is given here; in the data, active means activation above about 30%; inactive means the rest.

SMILES	TRHR agonist	D1 agonist	TRHR PAM	D1 antagonist	D1 potentiator
CC(NCc1ccc([N+](=O)[O-])cc1)C1COc2ccccc2O1 (stereo unspecified)	-2	-1	-10	-5	0
Cc1cc2ccccc2c(=O)n1CC(=O)NCC(=O)N1CCN(c2cccc(Cl)c2)CC1	-1	1	2	-6	2
CCc1ccc(OCC(=O)Nc2ccc(Cl)c(-c3nc4ncccc4o3)c2)cc1	1	9	-1	-5	-1
CC1CCN(CCCOc2ccc(Br)cc2Cl)CC1	1	52*	-9	-68*	-5
Cc1cccc(NC(=O)c2ccc(Cn3nc(N4CCN(c5ccccc5)CC4)ccc3=O)o2)c1C	-1	1	-2	-18	-1
Brc1ccc(CN2C3=NCCCN3c3ccccc32)cc1	-1	30*	-3	-11	-10
Cc1cccc(-n2cc(-c3ccccc3)c3c(NC(C)C)ncnc32)c1	0	1	2	8	3
Cc1ccc(C(C)C)c(OCCNCCc2ccccc2)c1	0	58*	-1	-1	21
Cc1cccc(-c2nn3c(=O)cc(CN4CCN(C(=O)c5ccccc5Br)CC4)nc3s2)c1	0	0	2	-34*	-5
CCn1cc2nc(SCC(=O)Nc3ccccc3C(F)(F)F)n(Cc3ccc(C)cc3)c(=O)c2n1	-2	10	-5	24	0
Cc1cc(C)cc(NC(=O)CSc2nc(-c3ccccc3)c3cc(F)ccc3n2)c1	1	1	2	11	6
NS(=O)(=O)c1ccc(CCNCc2cc(Cl)ccc2OCc2ccccc2)cc1	0	57*	-2	-6	-6
O=C1NC(=Nc2ccccc2)S/C1=C\C=C\c1ccco1	-1	7	1	14	-3
CCOC(=O)N1CCC(Nc2c(-c3ccc(C)c(C)c3)c(=O)c2=O)CC1	-1	2	-1	4	-7
CCOc1ccc(NS(=O)(=O)c2ccc(NC(=S)NC(=O)C(C)C)cc2)cc1	2	32*	9	10	-4
Fc1cccc(CNCc2ccc3c(c2)OCO3)c1	0	2	13	6	2
c1ccc(-c2nc3ccccc3[nH]2)cc1	0	0	13	3	2
CN=c1scc(-c2cccs2)n1/N=C/c1ccc(O)c(O)c1O	0	1	24	-89*	-11
Cc1c(NC(=O)COC(=O)C2=COCCO2)cccc1[N+](=O)[O-]	0	3	17	31	2
CSc1cccc(NC(=O)CCCOc2ccc(Cl)cc2C)c1	1	6	5	0	-3
CNS(=O)(=O)c1ccc(NC(=O)Nc2cccc(F)c2)cc1	1	4	-4	-50*	-11
CNCc1ccccc1Sc1cccc2ccccc12	1	59*	4	-19	-10
COc1cc(NC(C)=O)c2ncccc2c1NC(C)=O	1	6	-2	-36*	1
CCn1c(N2CCN(C(=O)c3ccco3)CC2)nc2ccccc21	0	3	1	8	-6
O=C(CCCN1Cc2ccccc2C1)c1ccc(F)cc1	0	9	-4	-71*	-12
SMILES	TRHR agonist	D1 agonist	TRHR PAM	D1 antagonist	D1 potentiator
CCC(=O)N/C(=N/c1nc(C)cc(C)n1)Nc1ccc(C)cc1	0	0	-8	-43*	-8
CSCCC(NC(=O)COc1ccccc1)C(=O)N1CCCCC1 (stereo unspecified)	0	0	0	3	-3
COc1cc(-c2nc(SCC(=O)Nc3ccc(C)cc3)c(-c3ccc(F)cc3)[nH]2)cc(OC)c1OC	-1	4	6	-35*	-5
Cc1ccc(-c2nc3cc(C(C)C)ccc3o2)cc1NC(=O)c1cc([N+](=O)[O-])ccc1N1CCOCC1	2	1	-4	-11	-4
CCOC(=O)c1cccc(NC(=O)c2cnc3sc(N4CCOCC4)nn3c2=O)c1	0	1	8	-9	0
O=C(c1ccc(-c2cccc(C(F)(F)F)c2)o1)N1CCCCCCC1	-1	0	2	-40*	1
Cc1ccc(NC(=O)N2CCN(C(=O)c3nsc4ccccc34)CC2)cc1C	-1	-1	0	6	1
CC(=O)c1ccc(N2CCN(C(=O)c3cc4c(s3)-c3ccccc3OC4)CC2)cc1	0	0	-1	-64*	-5
Cc1ccccc1OCC(=O)Nc1ccc(OCc2cc(=O)n3ccsc3n2)cc1	0	0	1	16	-4
COC(=O)c1c(C)[nH]c(C(=O)C(C)OC(=O)C2CC(=O)N(CCc3ccccc3)C2)c1C (stereo unspecified)	0	3	3	-33*	-18
CCOc1ccc(/C=C/c2nc(C#N)c(NC(C)c3ccccc3)o2)cc1 (stereo unspecified)	0	3	-3	2	1
CC1(C(=O)CSc2nc3ccccc3[nH]2)CCC(=O)O1 (stereo unspecified)	0	0	-7	-16	-6
COc1ccc(-c2cc(C(F)(F)F)nc(NCc3ccccc3)n2)cc1OC	0	1	-4	7	0
Cc1nn(-c2ccc(Cl)cc2)c2nc(-c3cccnc3)cc(C(F)(F)F)c12	0	1	8	16	0
CCn1c(C)cc(/C=C2/SC(=S)NC2=O)c1C	4	16	5	-2	-6
CCCOc1ccccc1C1C(C(=O)Nc2ccccc2)=C(C)Nc2nnnn21 (stereo unspecified)	-1	39*	49*	5	-7
COc1ccc(CNC(=O)C/C(C)=N/NC(=O)COc2ccc(C)cc2Br)cc1	0	1	32*	-10	-8
Cc1ccccc1C1CCCN(C(=O)c2cc(COc3c(F)cccc3F)on2)C1 (stereo unspecified)	3	16	-5	-33*	-6
Cc1ccc(-c2cc(C(=O)Oc3ccc(C#N)cc3)no2)cc1	0	3	20	7	-1
COc1cccc(N2CC(C(=O)Nc3ccc(C(=O)OC(C)C)cc3)CC2=O)c1 (stereo unspecified)	-1	17	-1	-30*	-7
CCCCNC(=O)CN1C(=O)CSc2ccc(S(=O)(=O)N3CCC(C)CC3)cc21	0	1	-3	27	4
CCOc1ccc(NC2=C(OC)C(=O)c3ccccc3C2=O)cc1	-1	0	-1	-33*	-2
COc1ccc(CCNC(=O)C(=O)NCC2OCCN2S(=O)(=O)c2ccc3c(c2)OCCO3)cc1OC (stereo unspecified)	1	-1	0	-75*	-24
